About 2,000 (36%) of roughly 5,500 compounds were called active. Another 18% or so got no clear call; they are omitted. Rule as the data show it: active = normalized growth mostly below about 0.91 (no sharp cut-off); inconclusive = no clear call, values can overlap the other calls; inactive = mostly above about 0.92. The list shows a part of the results.
Assay: chemical genetic growth profiling, strain panel (AID 1159580);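 also: tested at 20 µM; growth read once vehicle control cultures reached saturation at 30 °C; 1 = growth at the plate median or of vehicle wells; lower values mean less growth of the strain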
Conditions: growth OD

Measured: normalized growth

C[C@@H]1C[C@@H]([C@H](O)CC2CC(=O)NC(=O)C2)C(=O)[C@@H](C)C1
inactive: S. cerevisiae deletion strains, locus YOL012C, strain htz1 0.234
active: S. cerevisiae deletion strains, locus YJR075W, strain HOC1, hits give low values 0.0698 | S. cerevisiae deletion strains, locus YKL009W, strain mrt4, hits give low values 0.0696 | S. cerevisiae deletion strains, locus YKL068W, hits give low values 0.0541 | S. cerevisiae deletion strains, locus YKL085W, strain MDH1 (second series), hits give low values 0.0512 | S. cerevisiae deletion strains, locus YKL085W, strain MDH1, hits give low values 0.0512 | S. cerevisiae deletion strains, locus YKL160W, strain elf1, hits give low values 0.0661 | S. cerevisiae deletion strains, locus YKL190W, strain CNB1, hits give low values 0.0498 | S. cerevisiae deletion strains, locus YKR001C, strain vps1, hits give low values 0.0635 | S. cerevisiae deletion strains, locus YKR026C, strain gcn3, hits give low values 0.0607 | S. cerevisiae deletion strains, locus YKR091W, strain srl3, hits give low values 0.0583 | S. cerevisiae deletion strains, locus YLL001W, strain dnm1, hits give low values 0.0597 | S. cerevisiae deletion strains, locus YLL026W, hits give low values 0.0551 | S. cerevisiae deletion strains, locus YLL041C, strain sdh2, hits give low values 0.0553 | S. cerevisiae deletion strains, locus YLR027C, strain aat2, hits give low values 0.0609 | S. cerevisiae deletion strains, locus YLR039C, strain RIC1, hits give low values 0.0922 | S. cerevisiae deletion strains, locus YLR058C, strain SHM2, hits give low values 0.041 | S. cerevisiae deletion strains, locus YLR102C, strain apc9, hits give low values 0.0592 | S. cerevisiae deletion strains, locus YLR113W, strain HOG1, hits give low values 0.12 | S. cerevisiae deletion strains, locus YLR221C, strain rsa3, hits give low values 0.0588 | S. cerevisiae deletion strains, locus YLR258W, strain gsy2, hits give low values 0.0568 | S. cerevisiae deletion strains, locus YLR262C, strain YPT6 (second series), hits give low values 0.0723 | S. cerevisiae deletion strains, locus YLR262C, strain YPT6, hits give low values 0.108 | S. cerevisiae deletion strains, locus YLR268W, strain sec22, hits give low values 0.0667 | S. cerevisiae deletion strains, locus YLR320W, strain mms22, hits give low values 0.0766 | S. cerevisiae deletion strains, locus YLR330W, strain CHS5, hits give low values 0.0515 | S. cerevisiae deletion strains, locus YLR342W, strain FKS1 (second series), hits give low values 0.0688 | S. cerevisiae deletion strains, locus YLR342W, strain FKS1, hits give low values 0.0659 | S. cerevisiae deletion strains, locus YLR357W, strain rsc2, hits give low values 0.119 | S. cerevisiae deletion strains, locus YLR370C, strain arc18, hits give low values 0.0598 | S. cerevisiae deletion strains, locus YLR371W, strain rom2, hits give low values 0.0594 | S. cerevisiae deletion strains, locus YLR384C, strain iki3, hits give low values 0.0596 | S. cerevisiae deletion strains, locus YLR418C, strain cdc73, hits give low values 0.0977 | S. cerevisiae deletion strains, locus YML016C, strain PPZ1, hits give low values 0.055 | S. cerevisiae deletion strains, locus YML032C, strain rad52, hits give low values 0.0671 | S. cerevisiae deletion strains, locus YML120C, strain ndi1, hits give low values 0.0554 | S. cerevisiae deletion strains, locus YML124C, strain tub3, hits give low values 0.0568 | S. cerevisiae deletion strains, locus YMR058W, strain fet3, hits give low values 0.0596 | S. cerevisiae deletion strains, locus YMR078C, strain ctf18, hits give low values 0.0691 | S. cerevisiae deletion strains, locus YMR125W, strain sto1, hits give low values 0.0765 | S. cerevisiae deletion strains, locus YMR129W, hits give low values 0.0549 | S. cerevisiae deletion strains, locus YMR205C, strain PFK2, hits give low values 0.0823 | S. cerevisiae deletion strains, locus YMR223W, strain ubp8, hits give low values 0.065 | S. cerevisiae deletion strains, locus YMR231W, strain pep5, hits give low values 0.0689 | S. cerevisiae deletion strains, locus YMR263W, strain SAP30, hits give low values 0.0637 | S. cerevisiae deletion strains, locus YMR307W, strain GAS1, hits give low values 0.121 | S. cerevisiae deletion strains, locus YNL067W, strain RPL9B, hits give low values 0.0574 | S. cerevisiae deletion strains, locus YNL071W, strain lat1, hits give low values 0.0587 | S. cerevisiae deletion strains, locus YNL128W, strain TEP1, hits give low values 0.0594 | S. cerevisiae deletion strains, locus YNL153C, strain GIM3, hits give low values 0.0488 | S. cerevisiae deletion strains, locus YNL183C, strain NPR1, hits give low values -0.00319 | S. cerevisiae deletion strains, locus YNL209W, strain ssb2, hits give low values 0.0566 | S. cerevisiae deletion strains, locus YNL233W, strain BNI4, hits give low values 0.0543 | S. cerevisiae deletion strains, locus YNL248C, strain rpa49, hits give low values 0.0754 | S. cerevisiae deletion strains, locus YNL250W, strain rad50, hits give low values 0.0626 | S. cerevisiae deletion strains, locus YNL271C, strain bni1, hits give low values 0.0609 | S. cerevisiae deletion strains, locus YNL298W, strain CLA4, hits give low values 0.0597 | S. cerevisiae deletion strains, locus YNL307C, strain MCK1, hits give low values 0.0682 | S. cerevisiae deletion strains, locus YNL322C, strain KRE1 (second series), hits give low values 0.0709 | S. cerevisiae deletion strains, locus YNL322C, strain KRE1, hits give low values 0.0498 | S. cerevisiae deletion strains, locus YNR049C, strain mso1, hits give low values 0.0539 | S. cerevisiae deletion strains, locus YNR052C, strain pop2, hits give low values 0.0603 | S. cerevisiae deletion strains, locus YOL006C, strain TOP1, hits give low values 0.0855 | S. cerevisiae deletion strains, locus YOL147C, strain pex11, hits give low values 0.0565 | S. cerevisiae deletion strains, locus YOR001W, strain rrp6, hits give low values 0.0676 | S. cerevisiae deletion strains, locus YOR061W, strain CKA2, hits give low values 0.0412 | S. cerevisiae deletion strains, locus YOR069W, strain VPS5, hits give low values 0.0494 | S. cerevisiae deletion strains, locus YOR070C, strain gyp1, hits give low values 0.056 | S. cerevisiae deletion strains, locus YOR080W, strain dia2, hits give low values 0.0619 | S. cerevisiae deletion strains, locus YOR083W, strain WHI5, hits give low values 0.0654 | S. cerevisiae deletion strains, locus YOR106W, strain vam3, hits give low values 0.0681 | S. cerevisiae deletion strains, locus YOR136W, strain idh2, hits give low values 0.0689 | S. cerevisiae deletion strains, locus YOR144C, strain elg1, hits give low values 0.0565 | S. cerevisiae deletion strains, locus YOR184W, strain ser1, hits give low values 0.0727 | S. cerevisiae deletion strains, locus YOR231W, strain MKK1, hits give low values 0.111 | S. cerevisiae deletion strains, locus YOR265W, strain rbl2, hits give low values 0.0548 | S. cerevisiae deletion strains, locus YOR270C, strain vph1, hits give low values 0.1 | S. cerevisiae deletion strains, locus YOR290C, strain snf2, hits give low values 0.0637 | S. cerevisiae deletion strains, locus YOR316C, strain cot1, hits give low values 0.0575 | S. cerevisiae deletion strains, locus YPL051W, strain arl3, hits give low values 0.0621 | S. cerevisiae deletion strains, locus YPL055C, strain LGE1, hits give low values 0.0743 | S. cerevisiae deletion strains, locus YPL078C, strain atp4, hits give low values 0.0696 | S. cerevisiae deletion strains, locus YPL106C, strain sse1, hits give low values 0.0938 | S. cerevisiae deletion strains, locus YPL240C, strain hsp82, hits give low values 0.0556 | S. cerevisiae deletion strains, locus YPL241C, strain CIN2, hits give low values 0.0514 | S. cerevisiae deletion strains, locus YPL256C, strain CLN2, hits give low values 0.112 | S. cerevisiae deletion strains, locus YPR119W, strain clb2, hits give low values 0.0611 | S. cerevisiae deletion strains, locus YPR141C, strain kar3, hits give low values 0.0644 | S. cerevisiae deletion strains, locus YPR163C, strain tif3, hits give low values 0.0667 | S. cerevisiae deletion strains, locus YPR167C, strain met16, hits give low values 0.0591 | S. cerevisiae deletion strains, strain wtn01, hits give low values 0.0603 | S. cerevisiae strains, strain wild type, hits give low values 0.0494
